# Measured values taken from PubChem BioAssay.
# For some of these results: Potency and affinity values are given separately. Calls of active or inactive are those of the source.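 How the source made its calls, unless noted: active means primary screen active and over 50% activation in each of two duplicate runs; inactive means the rest.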
# Key:
# [1] = system: TRPC4 beta (transient receptor potential cation channel C4), mouse; assay: TRPC4 cation channel opening, retest – cell-based, Fluo4 calcium, HEK293 TRPC4beta/mu-opioid, duplicates, 10 µM, confirmation (AID 2426;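 active means fluorescence ratio normalized to control raised more than 50% in primary screen plus both repeat runs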); details: Fluo4 calcium fluorescence, at 10 µM; active compounds read high
# [2] = system: transient receptor potential cation channel C4 beta (TRPC4), mouse; assay: TRPC4 cation channel opening, second retest – cell-based, second round, Fluo4, HEK293 TRPC4beta/mu-opioid, 1 µM, confirmation (AID 2461); details: Fluo4 calcium fluorescence, at 1 µM; active compounds read high
# [3] = system: TRPC4 (transient receptor potential cation channel C4 beta), mouse; assay: potentiation of DAMGO EC20 TRPC4 response – cell-based, second round, Fluo-4, HEK293 TRPC4beta/mu-opioid, 1 µM, confirmation (AID 2554;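 active means primary screen hit whose fluorescence ratio, in both repeats, exceeds the weak agonist control mean by 3 SD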); details: DAMGO EC20, Fluo-4 calcium flux, at 1 µM; active compounds read high
# [4] = system: TRPC4 beta (transient receptor potential cation channel C4), mouse; assay: potentiation of DAMGO EC20 TRPC4 response – cell-based, Fluo-4, HEK293 TRPC4beta/mu-opioid, confirmation (AID 2555;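 active means primary screen hit whose calcium fluorescence ratio, in both repeats, exceeds the weak agonist control mean by 3 SD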); details: DAMGO EC20, Fluo-4 calcium flux, at 10 µM; active compounds read high
# [5] = target: Short transient receptor potential channel 4 (Mus musculus) (UniProt Q9QUQ5); assay: blockers of DAMGO-evoked TRPC4 calcium flux – cell-based, Fluo4, HEK293 TRPC4beta/mu-opioid, confirmation (AID 2636;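 active means calcium signal cut by more than 3 SD below the full-agonist control yet still positive, in both repeats and the earlier primary screen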); details: at 10 µM; active compounds read high
# [6] = target: Short transient receptor potential channel 4 (Mus musculus) (UniProt Q9QUQ5); assay: blockers of DAMGO-evoked TRPC4 calcium flux – cell-based, second round, Fluo4, HEK293 TRPC4beta/mu-opioid, 1 µM, confirmation (AID 2637;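 active means calcium signal ratio cut to more than 3 SD under the fully stimulated control mean yet still positive, in both repeats and the primary screen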;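 on inhibition: percent of integrated ratio relative to wells lacking test compound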); details: at 1 µM; active compounds read high
# [7] = target: Short transient receptor potential channel 4 (Mus musculus) (UniProt Q9QUQ5); assay: calcium entry via TRPC4 opening agents – cell-based, HEK293 TRPC4/mu-opioid, Fluo-4 calcium, dose response (AID 434937;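 active means primary screen activator hit with a dose response curve and TRPC4 channel activation at any tested dose; inactive means no activation, no dose response, or not a primary hit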)
# [8] = target: Short transient receptor potential channel 4 (Mus musculus) (UniProt Q9QUQ5); assay: potentiation of DAMGO-evoked TRPC4 calcium signal – cell-based, HEK293 TRPC4/mu-opioid, Fluo-4 calcium, EC20 DAMGO, dose response (AID 434941;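 active means earlier screen potentiator hit that boosts the TRPC4 ion channel at some dose, with a dose response; inactive means no potentiation, no dose response, or not a prior hit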;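 further: calcium entry triggered by an EC20 dose of DAMGO at the co-expressed mu-opioid receptor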)
# [9] = target: Short transient receptor potential channel 6 (Mus musculus) (UniProt Q61143); assay: TRPC6 blockade by TRPC4 inhibitor hits – cell-based, HEK293, membrane potential dye, duplicate, selectivity assay for TRPC4 inhibitor project, confirmation (AID 434948;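 active means active in primary screen and both duplicates, each dropping signal beyond three positive-control SD with fluorescence still positive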); details: HEK293 TRPC6, membrane potential dye fluorescence, at 10 µM, stimulated with maximal-effect acetylcholine; active compounds read high
# [10] = target: Short transient receptor potential channel 6 (Mus musculus) (UniProt Q61143); assay: TRPC6 opening by TRPC4 activator hits – cell-based, HEK293, membrane potential dye, duplicate, selectivity assay for TRPC4 activator project, confirmation (AID 434950;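 active means membrane potential signal rise above negative control mean plus 3 SD in both duplicates, also active in the earlier TRPC4 screen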); details: HEK293 TRPC6, membrane potential fluorescence, at 10 µM; activation: active compounds read high; outcome: activation
# [11] = target: Short transient receptor potential channel 6 (Mus musculus) (UniProt Q61143); assay: positive modulators of mouse TRPC6 channel – HEK293 cells, membrane potential dye, duplicate, selectivity assay for TRPC4 potentiator project, confirmation (AID 434952;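 active means compound raising the membrane signal above positive-control mean plus 3 SD in both repeats, and a primary screen hit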); details: HEK293 TRPC6, membrane potential dye fluorescence, at 10 µM, maximal acetylcholine added after compound; active compounds read high
# [12] = target: Short transient receptor potential channel 4 (Mus musculus) (UniProt Q9QUQ5); assay: calcium flux activators in TRPC4/5HT1a cells, counter-screen for TRPC4 activator project, cell-based, second counter screen, HEK293 TRPC4/5HT1a, Fluo-4 (AID 434977;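 active means calcium signal rise above buffer-control mean plus 5 SD in both duplicates, and also a hit in the primary screen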); details: Fluo-4 calcium flux, at 10 µM; active compounds read high
# [13] = serotonin-gated TRPC4 signal block – cell-based, second counter screen, HEK293 TRPC4/5HT1a, Fluo-4, counter-screen for TRPC4 inhibitor project, confirmation (AID 434978;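 active means primary screen active whose calcium signal fell more than 3 SD beyond the full-serotonin control mean in both duplicate plates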;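 on outcome: serotonin given first at submaximal then at maximal dose after compound preincubation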); details: Fluo-4 calcium flux, at 10 µM, serotonin added to trigger calcium flux; active compounds read high
# [14] = system: TRPC4 (mouse), co-expressed with 5HT1a in HEK293; assay: enhancement of serotonin-evoked TRPC4 response – cell-based, second counter screen, HEK293 TRPC4/5HT1a, Fluo-4, counter-screen for TRPC4 potentiator project, confirmation (AID 434979;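 active means signal rise over 3 SD above mean of control wells given weak agonist, in both repeats and first screen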); details: Fluo-4 calcium flux, at 10 µM, serotonin added at its EC20 dose; active compounds read high
# [15] = nonspecific calcium rise without TRPC4 – cell-based, HEK293 mu-opioid receptor line, counter-screen for TRPC4 activator project, confirmation (AID 449723;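 active means hit in primary screen, with calcium signal over 5 SD above buffer well mean in both duplicates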;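 further: counter screen cells carry the mu-opioid receptor alone and lack TRPC4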); details: HEK293 mu-opioid cells, Fluo-4 calcium fluorescence, at 10 µM; active compounds read high
# [16] = nonspecific potentiation of DAMGO calcium response – cell-based, HEK293 mu-opioid receptor line, counter-screen for TRPC4 allosteric potentiator project, confirmation (AID 449724;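 active means calcium signal rise more than 3 SD above the low-dose agonist control mean, in both duplicate plates and the primary screen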); details: HEK293 mu-opioid receptor cells, Fluo-4 calcium flux, at 10 µM, compound added before EC20 DAMGO stimulus; active compounds read high
# Chain of Short transient receptor potential channel 6 (Mus musculus) (Q61143 whole entry, looked up): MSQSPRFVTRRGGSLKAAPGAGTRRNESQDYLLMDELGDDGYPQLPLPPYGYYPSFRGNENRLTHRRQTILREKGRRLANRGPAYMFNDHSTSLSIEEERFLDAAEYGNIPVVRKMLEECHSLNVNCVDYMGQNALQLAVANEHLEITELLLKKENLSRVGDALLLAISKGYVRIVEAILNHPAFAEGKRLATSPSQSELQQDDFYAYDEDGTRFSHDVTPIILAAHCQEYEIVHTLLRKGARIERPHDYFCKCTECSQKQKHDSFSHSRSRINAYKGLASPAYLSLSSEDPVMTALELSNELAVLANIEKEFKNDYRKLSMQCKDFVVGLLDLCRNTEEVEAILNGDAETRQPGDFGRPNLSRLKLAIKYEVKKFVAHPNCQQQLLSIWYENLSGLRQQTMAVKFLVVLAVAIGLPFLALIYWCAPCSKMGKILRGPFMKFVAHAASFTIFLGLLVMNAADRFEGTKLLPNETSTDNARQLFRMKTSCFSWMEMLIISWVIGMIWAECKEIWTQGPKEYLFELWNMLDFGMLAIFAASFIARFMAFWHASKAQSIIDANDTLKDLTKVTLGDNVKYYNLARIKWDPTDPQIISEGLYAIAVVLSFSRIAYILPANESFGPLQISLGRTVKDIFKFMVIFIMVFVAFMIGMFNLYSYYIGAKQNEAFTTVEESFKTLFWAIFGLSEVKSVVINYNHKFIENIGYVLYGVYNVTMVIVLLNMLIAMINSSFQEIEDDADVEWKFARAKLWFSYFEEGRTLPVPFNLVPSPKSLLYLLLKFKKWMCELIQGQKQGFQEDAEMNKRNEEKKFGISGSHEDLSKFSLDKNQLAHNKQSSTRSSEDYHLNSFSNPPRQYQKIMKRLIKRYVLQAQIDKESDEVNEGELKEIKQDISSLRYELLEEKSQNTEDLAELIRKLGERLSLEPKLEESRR
# Chain of Short transient receptor potential channel 4 (Mus musculus) (Q9QUQ5 whole entry, looked up): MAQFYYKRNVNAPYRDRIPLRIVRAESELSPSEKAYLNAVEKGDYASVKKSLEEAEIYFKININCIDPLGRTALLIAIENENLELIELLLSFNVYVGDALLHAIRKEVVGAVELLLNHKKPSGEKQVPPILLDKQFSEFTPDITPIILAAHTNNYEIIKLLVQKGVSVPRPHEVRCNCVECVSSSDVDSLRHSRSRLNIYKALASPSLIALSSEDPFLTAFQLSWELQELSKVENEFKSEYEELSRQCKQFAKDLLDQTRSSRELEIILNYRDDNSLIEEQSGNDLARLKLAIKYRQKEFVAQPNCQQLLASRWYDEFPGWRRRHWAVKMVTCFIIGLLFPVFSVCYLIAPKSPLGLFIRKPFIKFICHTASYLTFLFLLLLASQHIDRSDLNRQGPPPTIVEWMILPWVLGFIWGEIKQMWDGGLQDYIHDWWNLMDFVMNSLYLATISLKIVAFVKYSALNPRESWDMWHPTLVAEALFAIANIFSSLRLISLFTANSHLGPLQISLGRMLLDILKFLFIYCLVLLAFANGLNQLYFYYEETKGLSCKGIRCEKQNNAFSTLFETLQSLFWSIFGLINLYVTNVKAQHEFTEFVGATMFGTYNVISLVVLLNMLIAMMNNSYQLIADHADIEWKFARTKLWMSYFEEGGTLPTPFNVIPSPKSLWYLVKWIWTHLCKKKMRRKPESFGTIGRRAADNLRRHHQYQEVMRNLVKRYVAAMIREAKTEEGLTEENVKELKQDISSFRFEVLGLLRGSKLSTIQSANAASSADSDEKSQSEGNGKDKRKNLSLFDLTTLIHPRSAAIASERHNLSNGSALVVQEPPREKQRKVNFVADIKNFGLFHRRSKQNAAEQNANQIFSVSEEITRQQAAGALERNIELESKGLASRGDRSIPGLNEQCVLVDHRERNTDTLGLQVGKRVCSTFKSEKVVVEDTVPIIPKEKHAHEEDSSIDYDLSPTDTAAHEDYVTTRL
SMILES,outcome [1],outcome [2],outcome [3],outcome [4],inhibition [5],outcome [6],outcome [7],outcome [8],outcome [9],outcome [10],outcome [11],outcome [12],outcome [13],outcome [14],outcome [15],outcome [16],inhibition [13],inhibition [6],inhibition [9],outcome [5]
O=C(COc1ccc(Cl)cc1)Nc1ccc(C(=O)O)cc1NC(=O)COc1ccc(Cl)cc1,inactive,inactive,inactive,inactive,68% (active),inactive,inactive,inactive,inactive,inactive,inactive,inactive,inactive,inactive,inactive,inactive,–,–,–,–
Cc1c(N)c(C(C)(C)C)cc(C(C)(C)C)c1[N+](=O)[O-],inactive,inactive,inactive,inactive,92% (active),inactive,inactive,inactive,inactive,inactive,inactive,inactive,–,inactive,inactive,inactive,29.4% (active),–,–,–
CC1CCc2nc(NC(=O)CN3CCN(Cc4ccc5c(c4)OCO5)CC3)sc2C1 (stereo unspecified),inactive,inactive,inactive,inactive,77% (active),inactive,inactive,inactive,inactive,inactive,inactive,inactive,–,inactive,inactive,inactive,28.7% (active),–,–,–
CCOc1ccccc1-n1c(SCC(=O)Nc2nccs2)nnc1-c1ccoc1C,inactive,inactive,inactive,inactive,52% (active),–,inactive,inactive,inactive,inactive,inactive,inactive,inactive,inactive,inactive,inactive,–,44% (active),–,–
Oc1ccccc1Nc1nc(NCc2ccco2)c2ccccc2n1,inactive,inactive,inactive,inactive,88% (active),inactive,inactive,inactive,–,inactive,inactive,inactive,–,inactive,inactive,inactive,39.1% (active),–,34.5% (active),–
Cc1ccccc1OCCn1c(C)nc2ccccc21,inactive,inactive,inactive,inactive,36% (active),–,inactive,inactive,inactive,inactive,inactive,inactive,–,inactive,inactive,inactive,13.3% (active),57% (active),–,–
CCc1ccccc1NC(=S)N(CCCN(C)C)Cc1cc2cc3c(cc2[nH]c1=O)OCO3,inactive,inactive,inactive,inactive,94% (active),–,inactive,inactive,inactive,inactive,inactive,inactive,–,inactive,inactive,inactive,19.9% (active),92% (active),–,–
NC(=O)c1nsc(C(=O)N(Cc2ccc(F)cc2)C(C(=O)NCC2CCCO2)c2ccc(O)cc2)c1N (stereo unspecified),inactive,inactive,inactive,inactive,77% (active),inactive,inactive,inactive,inactive,inactive,inactive,inactive,–,inactive,inactive,inactive,25.6% (active),–,–,–
CCCn1c(=N)n(CC(=O)C(C)(C)C)c2ccccc21,inactive,inactive,inactive,inactive,92% (active),inactive,inactive,inactive,inactive,inactive,inactive,inactive,–,inactive,inactive,inactive,42.4% (active),–,–,–
CCCCCCCCCCCCOC(=O)C[N+](C)(C)C,inactive,inactive,inactive,inactive,–,inactive,inactive,inactive,inactive,inactive,inactive,inactive,–,inactive,inactive,inactive,37.5% (active),–,–,inactive
O/N=C/c1ccccc1Oc1ccc(Cl)cc1,inactive,inactive,inactive,inactive,98% (active),inactive,inactive,inactive,inactive,inactive,inactive,inactive,–,inactive,inactive,inactive,7.58% (active),–,–,–
CN(C)CCCN(C(=O)c1ccc(S(=O)(=O)N2CCCC2)cc1)c1nc2c(F)cc(F)cc2s1,inactive,inactive,inactive,inactive,68% (active),inactive,inactive,inactive,inactive,inactive,inactive,inactive,inactive,inactive,inactive,inactive,–,–,–,–
COCCn1c(SCc2ccc(F)cc2)nc2ccccc2c1=O,inactive,inactive,inactive,inactive,96% (active),inactive,inactive,inactive,inactive,inactive,inactive,inactive,–,inactive,inactive,inactive,21.6% (active),–,–,–
COCCn1c(SCC(=O)c2ccccc2)nc2ccccc2c1=O,inactive,inactive,inactive,inactive,91% (active),–,inactive,inactive,inactive,inactive,inactive,inactive,–,inactive,inactive,inactive,20.4% (active),48% (active),–,–
C=CCN(CC(O)c1cccc([N+](=O)[O-])c1)C(C)CCc1ccccc1 (stereo unspecified),inactive,inactive,inactive,inactive,79% (active),inactive,inactive,inactive,inactive,inactive,inactive,inactive,–,inactive,inactive,inactive,25.6% (active),–,–,–
O=C(c1ccc2c(c1)OCO2)C1CCCN(Cc2ccccc2OC(F)F)C1 (stereo unspecified),inactive,inactive,inactive,inactive,89% (active),inactive,inactive,inactive,inactive,inactive,inactive,inactive,–,inactive,inactive,inactive,41.6% (active),–,–,–

SMILES,outcome [1],outcome [2],outcome [3],outcome [4],inhibition [5],outcome [6],outcome [7],outcome [8],outcome [9],outcome [10],outcome [11],outcome [12],outcome [13],outcome [14],outcome [15],outcome [16],inhibition [13],inhibition [6],inhibition [9],outcome [5]
COc1ccc(C(CNC(=O)c2oc3ccc(Cl)cc3c2C)N2CCCCC2)cc1 (stereo unspecified),inactive,inactive,inactive,inactive,83% (active),inactive,inactive,inactive,inactive,inactive,inactive,inactive,inactive,inactive,inactive,inactive,–,–,–,–
CCOc1ccc(Br)cc1/C=N/O,inactive,inactive,inactive,inactive,90% (active),inactive,inactive,inactive,–,inactive,inactive,inactive,–,inactive,inactive,inactive,29.2% (active),–,27.5% (active),–
Cc1nc2ccccc2n1Cc1ccc(Br)cc1,inactive,inactive,inactive,inactive,96% (active),–,inactive,inactive,inactive,inactive,inactive,inactive,–,inactive,inactive,inactive,9.19% (active),74% (active),–,–
Cc1ccc(-c2csc(N(CCCN(C)C)C(=O)c3ccco3)n2)cc1,inactive,inactive,inactive,inactive,–,–,inactive,inactive,–,inactive,inactive,inactive,inactive,inactive,inactive,inactive,–,52% (active),37.5% (active),inactive
CC(C)Oc1cccc(C(=O)C2CCCN(Cc3cnn(C(C)C)c3)C2)c1 (stereo unspecified),inactive,inactive,inactive,inactive,93% (active),–,inactive,inactive,inactive,inactive,inactive,inactive,inactive,inactive,inactive,inactive,–,47% (active),–,–
Cc1cc2[nH]c3ccccc3c2c(C)n1,inactive,inactive,inactive,inactive,87% (active),inactive,inactive,inactive,–,inactive,inactive,inactive,–,inactive,inactive,inactive,20.3% (active),–,41.5% (active),–
COC(=O)c1cccc(NC(=S)Nc2cccc(Cl)c2Cl)c1,inactive,inactive,inactive,inactive,78% (active),inactive,inactive,inactive,inactive,inactive,inactive,inactive,inactive,inactive,inactive,inactive,–,–,–,–
CCOC(=O)C1(CCc2ccccc2)CCN(Cc2ccccn2)CC1,inactive,inactive,inactive,inactive,88% (active),inactive,inactive,inactive,inactive,inactive,inactive,inactive,inactive,inactive,inactive,inactive,–,–,–,–
OCC1(CCCc2ccccc2)CCN(Cc2cc(F)ccc2F)CC1,inactive,inactive,inactive,inactive,92% (active),inactive,inactive,inactive,inactive,inactive,inactive,inactive,inactive,inactive,inactive,inactive,–,–,–,–
CN(C)C(CNC(=O)CCc1nc2ccccc2s1)c1ccccc1 (stereo unspecified),inactive,inactive,inactive,inactive,96% (active),–,inactive,inactive,inactive,inactive,inactive,inactive,inactive,inactive,inactive,inactive,–,86% (active),–,–
CCOc1ccc2ccccc2c1CNCCc1ccc(S(N)(=O)=O)cc1,inactive,inactive,inactive,inactive,92% (active),inactive,inactive,inactive,inactive,inactive,inactive,inactive,–,inactive,inactive,inactive,35.5% (active),–,–,–
O=C(CSc1nnc(-c2ccc(Cl)cc2Cl)n1C1CCCCC1)N1CCCC1,inactive,inactive,inactive,inactive,–,–,inactive,inactive,inactive,inactive,inactive,inactive,inactive,inactive,inactive,inactive,–,48% (active),–,inactive
CCC1CCCCN1CCN1C(=O)C2C(C(=O)Nc3ccc(OC)cc3)C3C=CC2(O3)C1C(=O)NC1CCCCC1 (stereo unspecified),inactive,inactive,inactive,inactive,96% (active),–,inactive,inactive,inactive,inactive,inactive,inactive,inactive,inactive,inactive,inactive,–,90% (active),–,–
CCOc1ccc(CN2CCN(C(=O)c3ccccc3)CC2)cc1,inactive,inactive,inactive,inactive,79% (active),inactive,inactive,inactive,inactive,inactive,inactive,inactive,–,inactive,inactive,inactive,44.7% (active),–,–,–
CCC(=O)N1CCc2cc(S(=O)(=O)NCCN3CCCCC3CC)ccc21 (stereo unspecified),inactive,inactive,inactive,inactive,94% (active),–,inactive,inactive,inactive,inactive,inactive,inactive,–,inactive,inactive,inactive,17.9% (active),59% (active),–,–
